From PubChem BioAssay (NCI) come the findings set out here.

“And” between values parts separate entries of the source, which are not always exact repeats. Equal entries are not always repeated. This is part of a sample that, as a whole, favours compounds with a hit. Of some 83,000 tested, about 20% had one in any assay.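 Assay: single dose, 48 h. Readout: percent growth (0 = no net growth; negative = cell death). Active: <10.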 Values without a mark were called inactive. The source made the active and inactive calls.

The test system of the experiment is MDA-MB-468 breast. Nature of the experiment: NCI-60 one-dose screen, 48 h (100 = growth as untreated, 0 = no growth, -100 = all killed). The settings on record: 10 µM unless noted.

Regarding `CCC1CCC(C)NC1` (configuration not stated), the growth was 92.4%.

On to `NC(=S)N/N=C\c1nccc2c(C(F)(F)C(F)(F)C(F)(F)F)cccc12`, for which the growth was -69.7% (active).

Consider `O=C1c2cc3c(cc2-c2c1c1ccc(Cl)cc1c(=O)n2CCCNCCO)OCO3`, for which the growth is -91.6% (active).

Consider `O=c1[nH]nc(-c2ccccc2)c2sc3ncc(-c4ccc(Br)cc4)n3c12`, for which the growth was 13.7%.

Regarding `O=C(Nc1ccc(Cl)c(Cl)c1)OCc1ccco1`, the growth is 0.972% (active).

In the case of `CN1CCN(c2ccc(NC(=O)c3nc4ccc5[nH]ncc5c4c4c3CCCC4)cc2C(F)(F)F)CC1`, the growth was 44%.

As to `CCC(=C(c1ccc(OCCN2CCCCC2)cc1)c1ccc(OCCN2CCCCC2)cc1)c1ccc(Cl)cc1`, the growth is -77% (active).

Turning to `C=CCNc1ccc2c3c(cccc13)C(=O)N(N1C(=O)c3cccc4cccc(c34)C1=O)C2=O`, the growth was 101%.

Regarding `CCOC(=O)N1CCN(CCCCOc2ccc(C(C)(C)CC)cc2)CC1`, the growth was 92.9%.

On to `Oc1ccc(C2c3ccccc3Oc3ccccc32)c2cccnc12`, for which the growth was 9.14% (active).

Take `CC(=O)c1c(C)[nH]c(-c2nc3ccc(N4CCN(C)CC4)cc3[nH]2)c1-c1ccccc1`: the growth was 24.1%.

For the molecule `Cc1ccc(Cl)cc1Nc1nc(C(F)(F)F)ccc1C(=O)N/N=C/c1c(Cl)cccc1Cl`, the growth was -13.1% (active).

As for `O=C1/C(=C/c2cc(F)cc(F)c2)Cc2cc3c(cc21)OCO3`, the growth is 8.61% (active).

Take `COc1ccc2[nH]cc(-c3nc(-c4c[nH]c5c(Cl)nccc45)cs3)c2c1`: the growth was 34.1%.

On to `CCOC(=O)c1ccc2n1CCCc1cnc(NC(C)=O)nc1-2`, for which the growth was 96.1%.

Turning to `Clc1ccc(Nc2nc(Nc3ccccc3)nc(Nc3ccc(-c4cc(-c5ccc(Cl)cc5)on4)cc3)n2)cc1`, the growth is 93.4%.

With `Cc1ccc(C2=NN(C)C(=O)C3(CCCC3)C2)cc1`, the growth was 98.7%.

On to `C#CCn1cnc2cnc(Nc3cccc(NC(=O)CCl)c3)nc21`, for which the growth is -17.3% [6.25 µM] (active).

For the molecule `CC1OC(O[C@@H]2[C@H](O)C(CO)OC(O[C@H]3COC(O[C@H]4CC[C@]5(C)[C@H]6CC[C@]78OC[C@@]9(CC[C@](C)(C=O)C[C@H]97)C(=O)C[C@@]8(C)[C@]6(C)CC[C@H]5C4(C)C)[C@@H](O)[C@@H]3O)[C@H]2OC2OC[C@@H](O)[C@@H](O)[C@@H]2O)[C@@H](O)[C@@H](O)[C@H]1O` (some centres not stated), the growth was 104%.

On to `Cc1ccc(-c2nc(C#N)c(S(=O)(=O)NCCO)o2)cc1`, for which the growth is 37.1%.

For the molecule `Cc1cc(O)c2c(c1)C[C@H]1[C@@H]3CC[C@H]4CC(=O)CC[C@]4(C)[C@H]3CC(=O)[C@]21C`, the growth is 71.4%.

`CCN1C(=O)c2ccc3c4c(ccc(c24)C1=O)C(=O)N(CCCNCc1ccccc1OC)C3=O`: the growth is -71.4% (active).

Turning to `C(=C1c2ccccc2-c2ccccc21)c1ccccn1`, the growth is 22.4%.

In the case of `Nc1nc(N)c2cc(Sc3ccc(Cl)cc3)ccc2n1`, the growth was 18.7%.

For `OB(O)c1ccsc1-c1nc2ccc3[nH]ncc3c2c2c1CCCC2`, the growth was 8.64% (active).

With `COc1ccc2c(ccc[n+]2C)c1`, the growth is 81.5%.

Consider `CCCC(=O)OCC1OC(n2cnc3c(=S)nc[nH]c32)C(OC(=O)CCC)C1OC(=O)CCC` (configuration not stated), for which the growth is 70.8%.

Take `COc1cc(CNCCCN2C(=O)c3ccc4c5c(ccc(c35)C2=O)C(=O)N(CCCNCc2cc(OC)c(OC)c(OC)c2)C4=O)cc(OC)c1OC`: the growth is -93.3% (active).

Consider `Fc1ccc2nc(-c3cnn4cccnc34)sc2c1`, for which the growth is -2.57% (active).

`O=C1c2c(c3c4cccc(F)c4[nH]c3c3ccc4ccccc4c23)C(=O)N1O`: the growth is 54.3%.

As for `OCC1C2C=CC(C2)C1CO` (configuration not stated), the growth is 98.4%.

As to `COc1ccc2[nH]c(O)c(/C=c3/cc4c(c(-c5cc(OC)c(OC)c(OC)c5)n3)=Nc3ccccc3-4)c2c1`, the growth is 49.7%.

Take `CN1CCN(CCOc2ccc(-c3cnc4c(-c5ccc(C(F)(F)F)cc5)cnn4c3)cc2)CC1`: the growth was 42.1%.

Consider `Cn1cc(-c2nc(-c3c[nH]c4ncccc34)cs2)c2cc(Br)ccc21`, for which the growth is 5.22% (active).

Take `Cc1c(C(N)=O)sc2ncn(CC(=O)NN=C3CCCCC3)c(=O)c12`: the growth is 109%.

As to `O=C1Nc2ccccc2/C1=C/C(=O)c1ccc(N2CCCC2)cc1`, the growth is 5.3% (active).

With `O=C(NNC(=O)c1ccc([N+](=O)[O-])cc1)c1ccc([N+](=O)[O-])cc1`, the growth was 109%.

Regarding `O=C1[C@@H]2Cc3c([nH]c4ccccc34)[C@@H](c3ccc(Cl)cc3)N2C(=O)CN1C1CCN(Cc2ccccc2)CC1`, the growth is 49.5%.

With `O=C(Nc1ncc(Cc2ccccc2)s1)c1cc(-c2ccccc2)nc2ccccc12`, the growth was 103%.

As to `C#C[C@@]1(O)[C@@H](CO)O[C@@H](n2cc(I)c3c(N)ncnc32)[C@@H]1O`, the growth was -37.7% (active).

With `COc1ccc(Cn2cc3c(c2-c2ccc(O)cc2)CCc2cnoc2-3)cc1`, the growth was -3.26% (active).

Consider `O=C1CC(c2ccc3c(c2)OCO3)Nc2cc3c(cc21)OCO3` (configuration not stated), for which the growth is -11.3% (active).

As to `NS(=O)(=O)c1ccc(-n2cc(CN3CCCCC3)nn2)cc1`, the growth was 101%.

Take `Cn1c(NCCc2ccc(O)c(O)c2)nc2c1c(=O)n(Cc1ccc(Cl)cc1)c(=O)n2C`: the growth was 19.4%.

With `CCN(C(=O)N1CCN(c2cc3c(cc2F)c(=O)c(C(=O)O)cn3C2CC2)CC1)c1nc(-c2ccc(Cl)cc2)cs1`, the growth was -2.66% (active).

Take `Nc1ccc(Cl)c([N+](=O)[O-])c1`: the growth was 98.5%.

Take `O=c1[nH]c(=S)[nH]c(=O)n1Cc1cccc2ccccc12`: the growth is 107%.

With `Cc1ccccc1/C=C/C(=O)c1cccc(OCCCOc2cccc(C(=O)/C=C/c3ccccc3C)c2)c1`, the growth was 108% [3 µM].

As for `CC[n+]1c(/C=C/c2ccc(N3CCCC3)cc2)cccc1/C=C/c1ccc(N2CCCC2)cc1`, the growth is -85.8% (active).

Take `COc1ccc(C/C(=C(\C)c2ccc(OCCN3CCCC3)cc2)c2ccc(OCCN3CCCC3)cc2)cc1`: the growth is 33.2%.

For the molecule `C#C[C@]1(O)CC[C@H]2[C@@H]3CC=C4c5sc(Nc6nc(C)cc(OC)n6)nc5CC[C@]4(C)[C@H]3CC[C@@]21C`, the growth is 63.1%.

Consider `Nc1ccc(-c2cc3c(Nc4ccc(OCc5cccc(F)c5)c(Cl)c4)ncnc3s2)cc1`, for which the growth was 14.2%.

As to `Cc1n(Cc2ccc3ccccc3n2)cc[n+]1Cc1ccc2ccccc2c1`, the growth was -23.5% (active).

For `S=C(Nc1ccc(C2=NCCN2)cc1)Nc1ccc(C2=NCCN2)cc1`, the growth was 67.6%.

With `NC(N)=N/N=C/c1cccc(Cl)c1Cl`, the growth is 18.1%.

Consider `CCOC(=O)NC(C)C`, for which the growth was 96.4%.

As for `CCOC(=O)C1=C(COCCN)NC(C)=C(C(=O)OC)C1c1ccccc1Cl` (configuration not stated), the growth is 17%.

Turning to `N#Cc1cn(Cc2ccc(Cl)cc2Cl)c(C(=O)c2ccc(Br)cc2)c1N`, the growth was 75.5%.

Regarding `O=C(Nc1ccc(-n2ccc3c(NC(=O)c4ccccc4)nccc32)cc1)c1cccc(C(F)(F)F)c1`, the growth is 16.8%.

As to `O=C1[C@H]2Cc3c([nH]c4ccccc34)[C@@H](c3ccc(Br)cc3)N2C(=O)CN1C1CCN(CC2CCCCC2)CC1`, the growth is -84.6% (active).

As for `Nc1cc2c(cc1N)-c1ccccc1C2`, the growth was 89.4% and 97.8%.

Take `CCn1c(SCC(=O)Nc2cc(C(F)(F)F)ccc2Cl)nc2ccccc2c1=O`: the growth is 50.3%.

With `CC1(O)OC(COc2ccc(Cl)cc2)COC1O` (configuration not stated), the growth was 105%.

Take `CCCCn1c(-c2ccc(F)cc2)nc2cc(OC)c(OC)cc2c1=O`: the growth is 115%.

As to `CC(C)OC(=O)NNC(=O)c1ccncc1`, the growth was 118%.

Take `COC(=O)Nc1ccc2ccc3c(NC(=O)OC)ccc4ccc1c2c43` (tested in a mixture with another compound): the growth was 40.9%.

As to `CC(CN)[C@@H]1CC[C@]2(CO)CC[C@]3(C)[C@H](CC[C@@H]4[C@@]5(C)CCC(NCCO)C(C)(C)[C@@H]5CC[C@]43C)[C@@H]12` (some centres not stated), the growth was 11.8%.

For the molecule `COc1ccc(OC)c(/C=C/c2nc(SC)n(-c3ccc(Cl)cc3)n2)c1`, the growth was 25.2%.

Consider `COc1cccc(/C=C2\SC(=Nc3ccc(NC(C)=O)cc3)NC2=O)c1OC`, for which the growth was 109%.

Turning to `CC(C)OC(=O)Nc1cc(F)ccc1F`, the growth is 92.8%.

For the molecule `COc1ccc(C2=NN(C(C)=O)C(c3cc(OC)c(OC)c(OC)c3)C2)cc1` (configuration not stated), the growth was 108%.

On to `O=C(NC(=S)NNC(=S)NNc1ccccc1)c1ccccc1`, for which the growth was 83.7%.

Turning to `CC(c1ccccc1)C(C(=O)c1ccccc1)c1ccccc1` (configuration not stated), the growth was 81.5%.

Take `Cc1cc(Br)c(N)c(Br)c1`: the growth was 98.3%.

In the case of `COc1ccc(OC)c(-c2c(C#N)c(-c3ccc(Cl)cc3)nc3c2c(-c2ccccc2)nn3-c2ccccc2)c1`, the growth is 103%.

Turning to `CC(=O)Nc1c(Cl)cc2c(c1Cl)Cc1ccccc1-2`, the growth is 70.6%.

Regarding `CCOCCc1c(O)nc(SC)[nH]c1=O`, the growth is 82.5%.

Regarding `C=C(C)[C@@H]1CC[C@]2(C(=O)ON)CC[C@]3(C)[C@H](CC[C@@H]4[C@@]5(C)C/C(=C/c6ccc(Br)cc6)C(=O)C(C)(C)[C@@H]5CC[C@]43C)[C@@H]12`, the growth is 73.2%.

Turning to `O=C1C2CC3C(CC2C(=O)[N]1[Sn]([c]1ccccc1)([c]1ccccc1)[c]1ccccc1)C1(Cl)C(Cl)=C(Cl)C3(Cl)C1(Cl)Cl` (configuration not stated), the growth was -83.1% (active).

`COc1cc2c(cc1OC(C)=O)C(=O)CCCC2`: the growth is 76.8%.

With `Cn1cc(-c2nonc2-c2c[nH]c3ccccc23)c2cccnc21`, the growth was -12.9% (active).

With `c1ccc2[nH]c(-c3ccc(Nc4nc(N5CCCC5)nc5[nH]ncc45)cc3)nc2c1`, the growth was -38.5% (active).
